This is an account of results in PubChem BioAssay AID686997 (Broad Institute, 2013).

Results with a measured potency or affinity are listed apart. Values without a mark were called inactive.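 How the source made its calls: active means compound lowering the viability signal whose fitted half-maximal dose is at most twice its top tested dose; inconclusive means flat curve with 30 to 70% inhibition, or poor fit; inactive means the rest.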

This assay is described as follows: PubChem AID 686997. Particulars: C. neoformans growth, alamar blue, 72 h (sorbitol counter-screen); series mostly up to 35 µM; activity change, negative = inhibition: at the top concentration. (Resazurin is reduced to fluorescent resorufin, in cell work by metabolically active cells.)
For `CO[C@H]1CN(C)C(=O)c2cc(NC(=O)C3CC3)ccc2OC[C@@H](C)N(Cc2cncnc2)C[C@H]1C`, the “activity change, negative = inhibition” value is 8.68%.

On to `COc1ccccc1NC(=S)NCc1ccccc1Cl`, for which the “activity change, negative = inhibition” value was 7.46%.

Turning to `O=C(NC(=S)Nc1cccc(F)c1)c1cccc([N+](=O)[O-])c1`, the “activity change, negative = inhibition” value is 7.08%.

For `Cc1cc(C(=O)NC(=S)Nc2ccccc2N2CCOCC2)ccc1[N+](=O)[O-]`, the “activity change, negative = inhibition” value was 3.41%.

Consider `COC(=O)C1=C(C)N(Cc2ccc(F)cc2)C(=S)NC1c1ccc(F)cc1` (stereo not drawn), for which the “activity change, negative = inhibition” value is 17.6% [at 16 µM].

`O=C(NC(=S)Nc1ccccc1N1CCCC1)c1ccc([N+](=O)[O-])cc1`: the “activity change, negative = inhibition” value is -3.51%.

Regarding `S=C(NCCCc1ccccc1)Nc1ccccc1`, the “activity change, negative = inhibition” value was 10.1%.

Take `O=C(NC(=S)Nc1ccccc1N1CCOCC1)c1cccc([N+](=O)[O-])c1`: the “activity change, negative = inhibition” value was 5.09%.

As for `CCCCN1C(=S)NC[C@@H]1Cc1ccccc1`, the “activity change, negative = inhibition” value is 2.5%.

`O=C(Cc1ccccc1)N[C@H]1C=C[C@@H](CC(=O)N2CCOCC2)O[C@@H]1CO`: the “activity change, negative = inhibition” value was 15.1%.

With `COc1cccc(NC(=S)NC(=O)Cc2ccc(Cl)cc2)c1`, the “activity change, negative = inhibition” value is 7.7%.

On to `O=C(NC(=S)Nc1ccc(Br)cc1)C1CCC1`, for which the “activity change, negative = inhibition” value is 1.92%.

For the compound `Cc1ccc(C(=O)NC(=S)Nc2ccc(N3CCOCC3)cc2)cc1`, the “activity change, negative = inhibition” value is 9.23%.

Turning to `COC(=O)C1=C(C)N(Cc2ccccc2)C(=S)N[C@H]1c1cccc(F)c1`, the “activity change, negative = inhibition” value is -1.98%.

As to `CC(C)CC1(C)N=C(c2ccccc2)C(=S)N1` (stereo not drawn), the “activity change, negative = inhibition” value is 8.07%.

For the compound `O=C(NCCN1CCCCC1)[C@H]1N[C@H]2c3ccc(-c4ccncc4)c(=O)n3C[C@H]2[C@@H]1CO`, the “activity change, negative = inhibition” value was 13.6%.

Take `CCc1ccc(C(=O)NC(=S)NCc2cccnc2)cc1`: the “activity change, negative = inhibition” value was 7.29%.

`CCc1ccc(C(C)NC(=S)NCc2ccc(F)cc2)cc1` (stereo not drawn): the “activity change, negative = inhibition” value was 4.02%.

Turning to `COc1ccccc1CNC(=S)NCc1ccc(Cl)cc1`, the “activity change, negative = inhibition” value is -4.87%.

Turning to `CCOC(=O)NC(=S)Nc1ccc(C(C)(C)C)cc1`, the “activity change, negative = inhibition” value is -8.87%.

Consider `COc1ccc(NC(=S)NCc2ccc(Cl)cc2)c(OC)c1`, for which the “activity change, negative = inhibition” value was 8.07%.

`O=C(NC(=S)NCC1COc2ccccc2O1)c1ccc(Cl)cc1` (stereo not drawn): the “activity change, negative = inhibition” value was 16.9% [at 46 µM].

In the case of `COc1ccccc1NC(=S)NCc1ccc(Cl)cc1`, the “activity change, negative = inhibition” value was 1.84%.

Regarding `S=C(NCc1ccccc1)NCC1COc2ccccc2O1` (stereo not drawn), the “activity change, negative = inhibition” value was -4.42%.

`O=C(NC(=S)Nc1ccccc1N1CCCC1)c1ccccc1[N+](=O)[O-]`: the “activity change, negative = inhibition” value was 3.81%.

As for `CCCCNC(=S)N/N=C/c1ccc(C#N)cc1`, the “activity change, negative = inhibition” value was -5.24%.

Consider `COc1ccc(CNC(=S)NCc2ccc(OC(C)C)cc2)cc1`, for which the “activity change, negative = inhibition” value is 1.25%.

`CCc1nc(N2CCCCC2C)c2oc3ccccc3c2n1` (stereo not drawn): the “activity change, negative = inhibition” value is 9.52%.

For the compound `O=C(NC(=S)Nc1cc(Cl)ccc1N1CCOCC1)c1ccccc1[N+](=O)[O-]`, the “activity change, negative = inhibition” value was 9.06%.

In the case of `Cc1ccc(C)c(NC(=O)C2(C)CCCN2C(=O)C(C)C)c1` (stereo not drawn), the “activity change, negative = inhibition” value is 13.8% [at 56 µM].

`Fc1ccccc1NC(=S)NCCc1cccc(Cl)c1`: the “activity change, negative = inhibition” value is -1.31%.

Regarding `Fc1ccccc1NC(=S)NN(Cc1ccccc1)c1ccccc1`, the “activity change, negative = inhibition” value is -2.68%.

Turning to `COC(=O)C1=C(C)N(CC(C)C)C(=S)NC1c1cccc(F)c1` (stereo not drawn), the “activity change, negative = inhibition” value was 4.94% [at 42 µM].
